A selection: hits, their analogues and other compounds. The true share with any hit is near 27%.
CYP2C9 activ = increases human cytochrome P450 2C9 activity | P11712 | 96,000 tested, 1.4% active | recombinant CYP2C9, luciferin-H conversion, luminescence; active compounds read high; factor 1 = untreated enzyme, 0 = blocked | activation factor at 5 µM;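 active means activation factor of 2 or more for CYP2C9 at a 5 µM dose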;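 further: 0 = sulfaphenazole-blocked wells and 1 = vehicle-only wells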
Target sequence (P11712 whole entry, looked up): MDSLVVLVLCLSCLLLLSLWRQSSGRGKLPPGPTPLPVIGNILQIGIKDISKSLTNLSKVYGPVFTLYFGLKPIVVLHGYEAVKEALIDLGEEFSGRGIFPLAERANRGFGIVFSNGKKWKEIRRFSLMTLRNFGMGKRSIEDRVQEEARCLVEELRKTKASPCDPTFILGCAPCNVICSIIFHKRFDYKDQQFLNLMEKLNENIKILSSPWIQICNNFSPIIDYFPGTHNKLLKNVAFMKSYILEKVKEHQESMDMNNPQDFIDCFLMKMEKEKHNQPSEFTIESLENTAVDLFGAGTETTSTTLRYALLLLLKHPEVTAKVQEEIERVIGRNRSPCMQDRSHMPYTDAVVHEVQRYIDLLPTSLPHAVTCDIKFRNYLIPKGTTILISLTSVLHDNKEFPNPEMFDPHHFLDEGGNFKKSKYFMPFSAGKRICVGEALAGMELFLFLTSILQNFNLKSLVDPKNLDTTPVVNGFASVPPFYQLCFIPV
Cav3 T inh = inhibitors of human Cav3.2 T-type calcium channel. Cav3.2-expressing cells, Fluo-4 calcium fluorescence FDSS; active compounds read low. B-score at 10 µM. 100,000 tested, 4% active. AID 449739;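 active means single-dose well whose peak fluorescence ratio is a statistical outlier from its plate by either plate-standardised score or position-corrected B-score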
CYP2C9 inh = human CYP2C9 inhibition; P11712; CYP2C9 Supersomes, luciferin-H conversion, luminescence; inhibition, % at 5 µM; 96,000 tested, 20% active; AID 777;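 active means blocking of liver enzyme CYP2C9 beyond about 50% at 5 µM, limit read from the data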
CYP2C19 inhib = blocks human cytochrome P450 2C19; 96,000 tested, 21% active; P33261; inhibition, % at 5 µM; AID 778; CYP2C19 Supersomes, luciferin-H EGE luminescence, 30 min;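 active means CYP2C19 inhibition above a set limit at 5 µM in the primary screen, cut at about 50% in these data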;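 further: plate controls were negative control wells for no effect and 2.5 mM tranylcypromine positive control for full effect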
CYP2C19 act = activators of human cytochrome P450 2C19. recombinant CYP2C19, luciferin-H EGE luminescence; active compounds read high; 0 = fully inhibited enzyme, 1 = untreated enzyme. activation factor at 5 µM. 96,000 tested, under 10 active;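 active means activation factor of at least 2 at 5 µM in the primary screen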;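 further: 0 = wells with 2.5 mM tranylcypromine and 1 = vehicle-only wells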
Starred values were filed as active, the others as inactive; . = no result shown.

SMILES	CYP2C9 activ	Cav3 T inh	CYP2C9 inh	CYP2C19 inhib	CYP2C19 act
CCOC(=O)CC(=O)Nc1ccc(C(=O)OCC)cc1	0.8	0.584	24.7	26.6	0.7
Cn1c(SCc2nnc3n2CCCCC3)nc2ccccc21	1.3	0.224	-26.5	-5.3	1.1
O=C1CSC(c2cccs2)N1c1ccccc1 (stereo not given)	0.8	-2.66	20.9	54.9*	0.5
CCn1c(COc2ccc(Cl)cc2)nnc1SCc1ccc(C#N)cc1	0.2	-4.99	76.4*	76.3*	0.2
CCSc1nnc(NC(=O)c2csc3c2CCCC3)s1	1	-0.0117	0.5	-2.2	1
COC(=O)c1ccccc1NC(=O)COC(=O)c1cccnc1	0.6	-0.086	40.4	49.5	0.5
CC(C)Oc1ccc(-c2cc(=O)[nH]c(=O)[nH]2)cc1	1.3	0.439	-27.4	-16.5	1.2
Cc1cc(N2CCOCC2)nc(SCC(=O)c2ccc(Cl)cc2)n1	0.8	-0.801	23.1	79.9*	0.2
Cc1nnc(Sc2nc3c(c(=O)[nH]c(=O)n3C)n2CCCc2ccccc2)s1	0.4	0.177	60.0*	27.3	0.7
COc1cccc(NC(=O)CSc2nnc(-c3ccoc3C)n2-c2ccccc2)c1	0.4	-6.17*	59.1*	32.6	0.7
O=C(c1cccc(COc2ccc(Cl)cc2Cl)c1)N1CCN(c2ccccn2)CC1	0.3	-6.24*	69.9*	53.8*	0.5
Cc1cc(C)c(C(=O)COc2cccnc2[N+](=O)[O-])cc1C	0.8	-1.7	17.2	63.1*	0.4
CCCCNS(=O)(=O)c1ccc(OC)cc1	0.9	0.277	9.0	37.1	0.6
CC(=O)NC1Sc2ccccc2N=C1c1ccccc1 (stereo not given)	0.6	-0.148	37.1	40.5	0.6
O=C(COc1ccccc1)NC(NC(=S)Nc1ccccc1C(=O)O)C(Cl)(Cl)Cl (stereo not given)	0.2	0.434	81.8*	9.5	0.9
O=C(NCCSc1c[nH]c2ccccc12)c1ccc(Br)o1	0.1	-5.03*	85.8*	42.7	0.6
Cc1ccc(-c2cn3c(=O)cc(C)[nH]c3n2)cc1	0.8	0.892	15.3	19.8	0.8
NC(=O)C1CCN(C(c2ccccc2Cl)c2nnnn2Cc2ccc3c(c2)OCO3)CC1 (stereo not given)	0.3	0.874	68.1*	81.1*	0.2
COc1ccc(-n2c(SCC(N)=O)nnc2-c2ccccc2F)cc1	.	1.01	.	.	.
O=C(N[C@H](CO)Cc1ccccc1)c1ccco1	.	0.661	.	.	.
O=C(Nc1nccs1)c1sc2cc(Cl)ccc2c1Cl	0.7	-1.03	32.8	57.0*	0.4
Cc1ccc(COn2c(-c3ccc(Cl)cc3Cl)nc3ncccc32)cc1	0.7	-5.39*	34.3	82.8*	0.2
CCC(CC)n1[nH]c(=O)c2c(C)cc(C)nc21	1	0.273	4.2	10.2	0.9
CCCCC1(C)OC(=O)C(=Cc2ccc(N(C)C)cc2)C(=O)O1 (stereo not given)	1.1	0.264	-8.2	2.4	1
Cc1sc2ncnc(NCC(c3ccco3)N(C)C)c2c1C (stereo not given)	.	1.63	.	.	.
SMILES	CYP2C9 activ	Cav3 T inh	CYP2C9 inh	CYP2C19 inhib	CYP2C19 act
COc1cccc(-c2cc(C(=O)Nc3ccc4c(c3)OCCO4)c3ccccc3n2)c1	0.3	.	70.6*	-17.2	1.2
CCCCCOC(=O)C1=C(C)N(C)C(=O)NC1c1cc(Br)c(O)c(OC)c1 (stereo not given)	0.3	-3.45	69.8*	59.4*	0.4
COc1ccc(CNC(=O)COC(=O)c2n[nH]c3ccccc23)cc1OC	.	-1.45	.	.	.
COC(=O)c1c(NC(=O)CN2C(=O)c3ccccc3C2=O)sc(Cc2ccc3c(c2)OCO3)c1C	.	-1.47	.	.	.
O=C(COC(=O)c1c2ccccc2cc2ccccc12)Nc1ncc(C(F)(F)F)cc1Cl	0.8	-2.45	16.6	6.6	0.9
CCOC(=O)C1CCCN(C(=O)c2cc(Nc3ccc(OC)cc3OC)nc3ccccc23)C1 (stereo not given)	0	-3.38	98.1*	64.0*	0.4
Cc1ccccc1NC(=O)CSCC(=O)Nc1ccccc1C	0.6	0.215	39.6	72.2*	0.3
Cc1c(OCc2nn[nH]n2)ccc2c(-c3ccccc3)cc(=O)oc12	0	.	98.3*	95.3*	0
O=C(Nc1ccccc1C(=O)O)c1cncc(Br)c1	0.4	-0.136	60.3*	-13.4	1.1
Fc1ccc(CNc2nc3ccccc3n3cnnc23)cc1	1	-0.604	3.1	35.2	0.6
CCC(=O)c1ccc(OCC(O)CN2CCN(S(=O)(=O)N3CCCCC3)CC2)cc1 (stereo not given)	0.3	1.2	71.5*	51.9*	0.5
CC1CCCC2(C1)NC(=S)N(c1ccccc1)N2 (stereo not given)	0.8	-0.343	20.9	42.0	0.6
COc1ccc(OC)c(NC(=O)Cc2coc3cc(C)cc(C)c23)c1	0.4	-1.44	55.4*	75.3*	0.2
CCC(C)NC(=O)C1CCN(S(=O)(=O)c2cccc3cccnc23)CC1 (stereo not given)	3.2*	-0.0141	-216.9	29.0	0.7
Clc1ccc(Cc2ccc(Cl)nn2)c(Cl)c1	0.8	-2.29	21.3	73.0*	0.3
COc1cccc(NC(=S)NNC(=O)c2ccccc2OC(F)F)c1	0.4	1.22	64.2*	28.8	0.7
COc1ccc(Cl)cc1NC(=O)CSc1nnc(Cc2cccn2C)n1-c1ccc(F)cc1	0.9	-6*	11.1	26.6	0.7
CCOc1ccc(-c2nnc(-c3ccncc3)o2)cc1	0.6	0.307	44.5	98.8*	0
O=C1C(c2ccc(F)cc2)N(Cc2ccc3c(c2)OCO3)C(=O)CN1C1CCCC1 (stereo not given)	0.8	0.168	23.7	13.3	0.9
Cc1noc(C)c1COC(=O)CN(C)S(=O)(=O)c1ccc(Cl)cc1	0.8	1.31	17.6	40.9	0.6
COC(=O)CSc1nc(-c2cccs2)ccc1C#N	0.7	-0.0648	34.7	8.1	0.9
Cc1nc(SCC(=O)N(C)C2CCCCC2)[nH]c(=O)c1Cc1ccccc1	0.3	.	69.0*	59.8*	0.4
c1ccc(Cc2nn3c(C4COc5ccccc5O4)nnc3s2)cc1 (stereo not given)	0.5	-1.09	54.6*	54.4*	0.5
CC12C(=O)N(c3ccccc3C(=O)O)C(=O)C1C1C=CC2C1 (stereo not given)	1	-1	-4.3	-2.4	1
O=C1CC(SCc2nc3ccccc3[nH]2)C(=O)N1c1ccc(Cl)cc1 (stereo not given)	0.8	-4.95*	24.6	31.8	0.7
CC(C)COc1ccc(C(=O)OC2CC(C)(C)OCC2CN(C)C)cc1 (stereo not given)	0.8	1.07	16.4	8.1	0.9
CCCCNC(=O)C(=O)NC(C)CCc1ccccc1 (stereo not given)	0.9	.	5.5	19.7	0.8

Source: PubChem
